Assay outcomes as filed in PubChem.
Sampled rows, rich in hits. Any-hit rate of the full collection: about 1.7%.
LYP act – increases human PTPN22 phosphatase activity. actives 0.11% (n = 96,000). recombinant LYP, DiFMUP fluorescence; 0 = plate median, 100 = signal doubled. activation, % at 2 µM. Q9Y2R2;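 active means activation at 2 µM above a set limit, the mean plus 5 SD, cut at about 37% in these data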
EphB4 ephrin blk – blocks human EphB4 binding to ephrin-B2; P54760; EphB4 LBD / TNYL-RAW-Alexa532 peptide, fluorescence polarization; inhibition, % at 7 µM; actives 0.15% (n = 97,000); AID 720;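 active means inhibition above the screen-wide mean inhibition plus 3 SD, cut at about 15% in these data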;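 further: 0% = DMSO wells and 100% = excess unlabeled TNYL-RAW peptide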
FAK inh – FAK (human) kinase inhibition; biochemical FAK kinase activity assay; inhibition, %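 (tested at 7 µM)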; actives 0.84% (n = 97,000); AID 727; in the data active means inhibition above about 19%;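 further: 0% = DMSO and 100% = reference compound high control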
PTPN22 inh 2 – inhibitors of human LYP (PTPN22) phosphatase | AID 640 | recombinant LYP catalytic domain, DiFMUP fluorescence | Q9Y2R2 | actives 0.21% (n = 96,000) | inhibition, % at 2 µM;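 active means inhibition at 2 µM at or above a set limit, the screen mean plus 3 SD, cut at about 24% in these data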;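 further: 0% = DMSO with enzyme and 100% = enzyme fully blocked by orthovanadate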
Plk1 PBD FP – inhibitors of human Plk1 polo box domain binding. P53350. Plk1 PBD phosphopeptide binding, fluorescence polarization. inhibition, %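 (tested at about 20 µM)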. actives 0.13% (n = 97,000); in the data active means inhibition above about 34%, passing the limit was not always enough
PLK1 kinase inh – PLK1 (human) kinase inhibition. P53350. recombinant PLK1 kinase, TR-FRET peptide phosphorylation. inhibition, % at 10 µM. actives 0.53% (n = 97,000);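 active means inhibition of 50% or more in the single-concentration screen; inactive means inhibition below 50%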;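 further: 0% = DMSO max control and 100% = H-89 dihydrochloride min control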
PLK1 inh conf – confirmation of human PLK1 kinase inhibitors. shares compounds with PLK1 kinase inh. recombinant PLK1 kinase, TR-FRET peptide phosphorylation. inhibition, % at 10 µM. actives 20% (n = 210);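 active means inhibition at or above 50% in each of two repeat confirmation tests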;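 further: 0% = DMSO max control and 100% = H-89 kinase-blocked min control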
TR-FRET interf – Plk1 assay compound interference counter-screen hit. shares compounds with PLK1 kinase inh. inhibition (interference), % at 10 µM. 210 tested, under 10 active. Plk1 TR-FRET assay interference, compound added post-reaction;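 active means both duplicate runs show 50% or greater inhibition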;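 further: 0% = DMSO max control and 100% = H-89 min control inhibited reaction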
PBD redox DR – redox cycling H2O2 generation counter-screen for Plk1 PBD; shares compounds with Plk1 PBD FP; DTT; EC50, µM; 120 tested, under 10 active
PTPN22 act conf – LYP (PTPN22) phosphatase activation confirmation; AID 1031; 100 tested, under 10 active; shares compounds with LYP act; activation, % at 2 µM; Recombinant LYP, DIFMUP fluorescence; zero set by plate's median compound well
FAK inh confirm – confirmation of human focal adhesion kinase (FAK) inhibitors. inhibition, % at 7 µM. shares compounds with FAK inh. AID 794. FAK kinase biochemical inhibition assay. actives 28% (n = 750); in the data active means inhibition above about 19%
Starred values were filed as active, the others as inactive; nt = not tested or not shown; [ ] = dose if it differs, or a comment. Unless noted, how the calls were made is not given here.

SMILES	LYP act	EphB4 ephrin blk	FAK inh	PTPN22 inh 2	Plk1 PBD FP	PLK1 kinase inh	others
COc1ccc2[nH]c(C)c(CCN3CCC(=O)C(C)C3C)c2c1 (stereo unspecified)	nt	1	-1	nt	14	83*	PLK1 inh conf=-4;TR-FRET interf=-54
CN1CCN(c2ccc(C=O)cc2)CC1	-8	2	1	10	-13	-4
CC1SC2(CN3CCC2CC3)NC1=O (stereo unspecified)	-1	-3	-2	-1	8	-3
Cc1ccc(-n2c(O)c(C=Nc3ccc(S(=O)(=O)N(C)C)cc3)c(=O)[nH]c2=O)cc1	3	1	-3	-2	-9	-1
O=C1CN(C(=O)CN2CCCCC2)C(c2ccccc2)c2cc(Br)ccc2N1 (stereo unspecified)	-1	16*	0	-1	24	-3
CN1CCN(c2ccc(N)cc2)CC1	0	2	67*	0	-9	15	FAK inh confirm=74*
CCOc1cccc(N2C(=O)CC(=O)NC2=O)c1	-3	17*[fluorescence artefact?]	0	2	6	-15
CC/C(=C\C=C\[C@@H]1C=C[C@@H]2CCC[C@H]2[C@@H]1C(=O)c1ccc[nH]1)[C@@H]1O[C@@H]([C@@H](C)C(=O)O)CC[C@@H]1C	-26	-2	1	25*	-2	-8
Cc1ccc2c(c1)CC1(CN2C)C(=O)NC(=O)N(c2cccc(C)c2C)C1=O (stereo unspecified)	4	-5	4	-5	-7	-8
CCN(CC)CCN=Cc1c(O)n(CCc2ccccc2)c(=O)[nH]c1=O	-2	1	-2	0	-32	-8
CCC(C)NC(=O)c1c(N)n(Cc2ccc3c(c2)OCO3)c2nc3ccccc3nc12 (stereo unspecified)	-3	-1	2	1	-4	2
CN1C(=O)N(C)C(=O)C2(Sc3ccccc3C2=O)C1=O	3	9	-5	-6	57*	-9	PBD redox DR=>50
O=C1Nc2ccccc2/C1=C/c1cnc[nH]1	-3	-2	75*	7	-10	61*	FAK inh confirm=47*
CC1CN(C)C(C)(C)CC1(O)c1ccccc1 (stereo unspecified)	-2	2	1	1	-11	-2
Cc1nc2cc(-c3ccc(Cl)cc3)nn2c(C)c1CCC(=O)N1CCC2(CC1)OCCO2	-3	-4	-3	6	-13	-9
CCC(=O)N1CC(=O)Nc2ccc(F)cc2C1c1ccccc1 (stereo unspecified)	11	2	2	-12	-17	-4
O=C1NC(=O)N(Cc2ccccc2Cl)C(=O)/C1=C/N1CCOCC1	43*	-3	5	-43	2	-8	PTPN22 act conf=4
Cc1ccc2c(c1)CC1(CN2C)C(=O)NC(=O)N(c2ccccc2C)C1=O (stereo unspecified)	4	-1	1	-5	40*	-15	PBD redox DR=>50
Cc1ccc2c(c1)CC1(CN2C)C(=O)NC(=O)N(c2ccc(C)c(C)c2)C1=O (stereo unspecified)	3	-4	-5	-4	-21	-12
O=[N+]([O-])c1ccc(N2CCNCC2)cc1NCC1CCCO1 (stereo unspecified)	-6	-5	-3	9	47*	-7	PBD redox DR=>50
CCC(C)NC(=O)c1c(N)n(CCCOC)c2nc3ccccc3nc12 (stereo unspecified)	-7	-8	37*	6	-10	-7	FAK inh confirm=2
COCCOC(=O)C1=C(N)Oc2c(c(=O)oc3ccccc23)C1c1ccncc1 (stereo unspecified)	-4	3	5	7	5	-6
CC(=NCCCN1CCOCC1)c1c(O)[nH]c(=O)[nH]c1=O	1	2	0	-4	-20	-2
CC12CN3CC(C)(CN(C1)P3(=O)Oc1ccccc1)C2=O (stereo unspecified)	4	-7	50*	-6	1	4	FAK inh confirm=2
